Max response data for 20 compounds are collected here from PubChem BioAssay (NCATS).

Records with an inconclusive call do not appear. A number with no mark means an inactive call. Calls come from the whole dose curve; as a rule, active = well fitted curve in the direction sought with a large enough effect; inconclusive = small, poorly fitted or top-dose-only effect, or another doubt; inactive = no such curve, though single readings can be large or run the other way.
% is set by controls: 0 for no effect and ±100 for the full control effect.

A short description of this experiment: qHTS Assay for Identifying Gametocytocidal Compounds (AID 743244).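 Note: actives lower the fluorescent signal which means gametocytes are killed.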 As to conditions: P. falciparum 3D7 stage III-V gametocytes, alamarBlue, 72 h; max response: active compounds read low. The method in brief:
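In this qHTS viability screen, late-stage 3D7 gametocytes are incubated with compound for 72 h, then with alamarBlue for 24 h; reduced resorufin fluorescence marks killing.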
On the technique in general: Quantitative high-throughput screening tests each substance at several concentrations.
As to `OCC(O)CS` (stereo not given), the max response was 0.0928%.
With `O=C(NCN1CCOCC1)c1cnccn1`, the max response is -4.94%.
Consider `C/C=C/C(=O)N(CC)c1ccccc1C`, for which the max response was 21.1%.
The result for `C[N+]1(C)CCCC(OC(=O)C(O)(c2ccccc2)c2ccccc2)C1` (stereo not given) reads 8.34%.
As for `c1ccc2[nH]ccc2c1`, the max response is -5.55%.
As for `CC(=O)OCC(=O)[C@@]1(O)CC[C@H]2[C@@H]3CCC4=CC(=O)C=C[C@]4(C)[C@@]3(F)[C@@H](O)C[C@@]21C`, the max response was 18.9%.
Regarding `CC(=O)N[C@@H](Cc1ccc(O)cc1)C(=O)O`, the max response was -6.61%.
As to `CCCCCCCC(=O)OCC(O)CO` (stereo not given), the max response was 0.163%.
The result for `CCOc1ccc(C(=O)OCCN(CC)CC)cc1` reads 4.91%; that for `COc1ccc(C(=O)N2CCN(CC(=O)N3CCOCC3)CC2)cc1`, -4.8%; that for `NS(=O)(=O)c1ccc(C(=O)O)cc1`, 4.63%.
Consider `N[C@@H](Cc1ccc(O)cc1)C(=O)O`, for which the max response is 0.124%.
On to `CC[N+](C)(CC)CCOC(=O)C1c2ccccc2Oc2ccccc21`, for which the max response is 7.42%.
Under `O=c1[nH]c(=O)c2ccccc2o1` stands -4.26%; under `CC(=O)Oc1cccc(C)c1`, 19.2%.
Regarding `CN/C(=C\[N+](=O)[O-])NCCSCc1csc(CN(C)C)n1`, the max response is 18.9%.
As to `Nc1ccc(C(=O)Oc2ccccc2)c(O)c1`, the max response is -7.01%.
On to `OCc1ccc(Cl)cc1Cl`, for which the max response was -2.07%.
In the case of `Cc1c(Cn2ccnc2)c2ccccc2n1CCC(=O)O`, the max response is -9.07%.
Consider `C[N+](C)(C)CC(O)CC(=O)[O-]` (stereo not given), for which the max response was -7.85%.
